Source: PubChem BioAssay (NCATS)
Results filed as inconclusive are left out. More than one record can exist for a structure, and the calls need not agree. Activity calls are given as the source filed them. Calls come from the whole dose curve; as a rule, active = well fitted inhibition curve with a large enough effect; inconclusive = small, poorly fitted or top-dose-only effect; inactive = flat fitted curve, though single readings scatter.

Experiments:
[1] = Drug repurposing screens with cells derived from glioblastoma tumor samples (AID 1345199); conditions: GBM patient neurospheres viability, ATP luminescence, 48 h; note: nearly all actives have a fitted effect of over 40% in size
Outline: (§1)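 Four patient lines of CD133+ GBM neurospheres were screened at several concentrations; hits were retested in those lines plus three slower-growing GBM lines, using 48-hour treatment and ATP-based viability.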

astro = control astrocytes; test: as above; conditions: viability, ATP luminescence, 48 h; series mostly up to 45.9 µM
Outline: as §1

[2] = at 45.9 µM (top of the series), tumour line B
[3] = at 45.9 µM (top of the series), tumour line D
[4] = at 46.1 µM (top of the series), tumour line C
% is set by controls: 0 for no effect and ±100 for the full control effect; potency is the fitted concentration of half-maximal effect.

In the case of `S=C(S)N1CCNCC1`, the activity, negative = cell killing [1, 2] is reported as -3.67% (inactive), the activity, negative = cell killing [1, 3] is reported as -4.89% (inactive) and the activity, negative = cell killing ([1]; at 46 µM (top of the series), tumour line A) is reported as -30% (inactive). For the same molecule, the activity, negative = cell killing [1, 4] was -13.9% (inactive) and the Potency (astro) was “inactive”.

In the case of `CCN(CC)C(=O)N[C@H]1C[C@@H]2c3cccc4[nH]cc(c34)C[C@H]2N(C)C1`, the activity, negative = cell killing [1, 2] is reported as -22.5% (inactive), the activity, negative = cell killing [1, 3] is reported as -14.1% (inactive) and the activity, negative = cell killing [1, 4] is reported as -20.3% (inactive). For the same molecule, the Potency ([1]; tumour line A) was 22.4 µM (active) and the Potency (astro) was “inactive”.

With `CCON=O` the activity, negative = cell killing [1, 2] was -13.3% (inactive), the activity, negative = cell killing [1, 3] was 8.29% (inactive) and the activity, negative = cell killing [1, 4] was -23.8% (inactive). The Potency ([1]; tumour line A) was 0.224 µM (active) and the Potency (astro) was “inactive”.

With `Cc1ccccc1-n1c(C)nc2ccccc2c1=O` the activity, negative = cell killing [1, 2] was -8.69% (inactive), the activity, negative = cell killing [1, 3] was -13.3% (inactive) and the activity, negative = cell killing [1, 4] was -24.2% (inactive). For the same molecule, the activity, negative = cell killing ([1]; at 91.6 µM (top of the series), tumour line B) was -8.55% (inactive), the activity, negative = cell killing ([1]; at 91.6 µM (top of the series), tumour line D) was -15.5% (inactive) and the activity, negative = cell killing ([1]; at 99.2 µM (top of the series), tumour line C) was -4.7% (inactive). The Potency ([1]; tumour line A) was 44.7 µM (active) and the Potency (astro) was “inactive”.
